Source: the supplement of paper PMC11732987, “Enantioselective OTUD7B fragment discovery through chemoproteomics screening and high-throughput optimisation” (Communications Chemistry, 2025)

Tests used:
Experiment in all cases: log2 ratio of Biotin-Ahx-Ub-VS probe labelling (compound/DMSO); higher = less target engagement, active = hit call of the paper (q ≤ 0.05, log2 ratio ≤ -1)
Conditions in all cases: treatment time: 3 h
[1] = compound: CCC1N(CCc2sccc12)C(=O)CCl
Procedure, shortened: (§1)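 HEK293T lysate (495 µg per sample, in Tris/CHAPS/IGEPAL buffer with protease inhibitors) was exposed in triplicate to compound at 50 or 200 µM, or to DMSO, for 3 h, then to Biotin-Ahx-Ub-VS (0.5 µM final) for 1 h. The labelled DUBs were enriched on NeutrAvidin, digested with LysC and trypsin, and analysed by diaPASEF LC-MS/MS. Average base-two log ratios of compound over DMSO came from median-normalised label-free quantities by unpaired t-test. Only proteins with at least 2 unique peptides were used.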

[2] = compound: CN1c2ccccc2C(CS1(=O)=O)NC(=O)CCl
Procedure, shortened: as §1

[3] = compound: Cl.ClCC(=O)N1CCc2ncncc2C1
Procedure, shortened: as §1

[4] = compound: Cl.Cn1ncc2C(CCCc12)NC(=O)CCl
Procedure, shortened: as §1

[5] = compound: ClCC(=O)NC1CCOc2ccccc12
Procedure, shortened: as §1

[6] = compound: ClCC(=O)NC1CCCc2ccccc12
Procedure, shortened: (§2)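 Average ratios of compound to vehicle were obtained by unpaired t-test. Beforehand, 495 µg samples of HEK293T lysate in buffer with protease inhibitors were treated in triplicate with compound over a concentration series or vehicle for 3 h, then with 0.5 µM final Biotin-Ahx-Ub-VS for 1 h. Labelled deubiquitinases were NeutrAvidin-enriched, digested and quantified label-free by diaPASEF LC-MS/MS in Spectronaut, normalised to the global median. Values are log2 and cover proteins with at least two unique peptides.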

[7] = compound: ClCC(=O)N[C@@H]1CCCc2ccccc12
Procedure, shortened: as §2

[8] = compound: ClCC(=O)N[C@H]1CCCc2ccccc12
Procedure, shortened: as §2

[9] = compound: CCC1N(CCc2cc(OC)c(Cl)cc12)C(=O)CCl
Procedure, shortened: as §1

[10] = compound: CCCC1N(CCc2cc(OC)c(OC)cc12)C(=O)CCl
Procedure, shortened: as §1

Measured: log2 ratio of Biotin-Ahx-Ub-VS probe labelling

UniProt Q9P2H5
Sequence of UniProt Q9P2H5 (Q9P2H5 whole entry): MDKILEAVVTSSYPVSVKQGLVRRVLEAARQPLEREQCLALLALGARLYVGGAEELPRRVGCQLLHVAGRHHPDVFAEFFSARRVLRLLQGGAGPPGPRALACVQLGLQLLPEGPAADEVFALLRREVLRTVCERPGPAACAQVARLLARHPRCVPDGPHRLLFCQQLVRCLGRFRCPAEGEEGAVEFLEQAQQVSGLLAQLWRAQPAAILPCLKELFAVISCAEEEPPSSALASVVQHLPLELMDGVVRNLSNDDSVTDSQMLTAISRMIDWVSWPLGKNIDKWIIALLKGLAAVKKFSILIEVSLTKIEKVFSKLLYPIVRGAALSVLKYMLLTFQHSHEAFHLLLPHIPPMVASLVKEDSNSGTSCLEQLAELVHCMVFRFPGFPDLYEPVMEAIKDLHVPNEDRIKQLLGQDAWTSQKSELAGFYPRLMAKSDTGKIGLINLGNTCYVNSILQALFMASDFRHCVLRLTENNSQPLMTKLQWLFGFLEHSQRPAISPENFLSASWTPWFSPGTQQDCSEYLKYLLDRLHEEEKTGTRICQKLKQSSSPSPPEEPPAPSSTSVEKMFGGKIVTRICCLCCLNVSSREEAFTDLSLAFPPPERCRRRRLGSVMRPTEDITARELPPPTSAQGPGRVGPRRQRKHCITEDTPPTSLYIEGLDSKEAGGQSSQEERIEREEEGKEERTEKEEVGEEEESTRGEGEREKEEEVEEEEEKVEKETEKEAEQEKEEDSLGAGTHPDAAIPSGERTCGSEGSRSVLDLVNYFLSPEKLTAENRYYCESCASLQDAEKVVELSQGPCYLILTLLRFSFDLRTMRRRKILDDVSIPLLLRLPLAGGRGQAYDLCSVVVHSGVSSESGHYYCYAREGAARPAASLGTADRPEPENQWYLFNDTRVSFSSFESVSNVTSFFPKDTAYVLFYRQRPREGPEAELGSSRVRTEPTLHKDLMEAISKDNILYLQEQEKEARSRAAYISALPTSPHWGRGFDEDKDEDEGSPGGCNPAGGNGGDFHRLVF
inactive: [1]; compound concentration: 50uM -0.0377 | [1]; compound concentration: 200uM 0.00874 | [2]; compound concentration: 50uM -0.392 | [2]; compound concentration: 200uM -0.0291 | [3]; compound concentration: 50uM -0.175 | [3]; compound concentration: 200uM -0.43 | [4]; compound concentration: 50uM 0.0391 | [4]; compound concentration: 200uM 0.177 | [5]; compound concentration: 50uM -0.286 | [5]; compound concentration: 200uM -0.188 | [6]; compound concentration: 0.78uM -0.0934 | [6]; compound concentration: 1.56uM -0.117 | [6]; compound concentration: 3.13uM -0.133 | [6]; compound concentration: 6.25uM -0.0237 | [6]; compound concentration: 12.5uM -0.00833 | [6]; compound concentration: 25uM -0.293 | [6]; compound concentration: 50uM -0.0682 | [6]; compound concentration: 100uM -0.133 | [6]; compound concentration: 200uM -0.168 | [7]; compound concentration: 0.78uM -0.164 | [7]; compound concentration: 1.56uM -0.0308 | [7]; compound concentration: 3.13uM -0.0316 | [7]; compound concentration: 6.25uM -0.151 | [7]; compound concentration: 12.5uM -0.2 | [7]; compound concentration: 25uM -0.0579 | [7]; compound concentration: 50uM 0.05 | [7]; compound concentration: 100uM -0.00994 | [7]; compound concentration: 200uM -0.0974 | [8]; compound concentration: 0.78uM 0.0582 | [8]; compound concentration: 1.56uM -0.146 | [8]; compound concentration: 3.13uM -0.121 | [8]; compound concentration: 6.25uM -0.0964 | [8]; compound concentration: 12.5uM -0.172 | [8]; compound concentration: 25uM -0.164 | [8]; compound concentration: 50uM -0.0898 | [8]; compound concentration: 100uM -0.0993 | [8]; compound concentration: 200uM 0.0345 | [9]; compound concentration: 50uM 0.132 | [9]; compound concentration: 200uM -0.452 | [10]; compound concentration: 50uM -0.52 | [10]; compound concentration: 200uM -0.532

USP22 (UniProt Q9UPT9)
Sequence of UniProt Q9UPT9 (Q9UPT9 whole entry): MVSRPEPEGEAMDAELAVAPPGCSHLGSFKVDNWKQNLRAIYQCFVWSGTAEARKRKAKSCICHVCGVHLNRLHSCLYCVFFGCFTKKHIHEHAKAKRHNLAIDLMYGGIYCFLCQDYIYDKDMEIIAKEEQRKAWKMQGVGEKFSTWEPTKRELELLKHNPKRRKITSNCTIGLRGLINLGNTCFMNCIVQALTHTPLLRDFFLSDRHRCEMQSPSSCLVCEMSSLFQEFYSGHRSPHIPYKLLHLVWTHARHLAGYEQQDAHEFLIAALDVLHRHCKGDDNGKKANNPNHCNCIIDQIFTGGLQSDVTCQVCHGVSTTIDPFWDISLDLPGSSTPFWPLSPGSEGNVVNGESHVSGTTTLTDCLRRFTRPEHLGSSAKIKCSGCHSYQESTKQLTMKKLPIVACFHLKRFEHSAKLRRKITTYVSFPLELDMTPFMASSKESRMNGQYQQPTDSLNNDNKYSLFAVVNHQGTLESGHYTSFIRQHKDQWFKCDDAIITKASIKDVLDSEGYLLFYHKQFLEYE
inactive: [1]; compound concentration: 50uM -0.0676 | [1]; compound concentration: 200uM -0.0769 | [2]; compound concentration: 50uM -0.0879 | [2]; compound concentration: 200uM -0.227 | [3]; compound concentration: 50uM 0.165 | [3]; compound concentration: 200uM -0.284 | [4]; compound concentration: 50uM 0.167 | [4]; compound concentration: 200uM -0.0888 | [5]; compound concentration: 50uM 0.0839 | [5]; compound concentration: 200uM -0.0221 | [6]; compound concentration: 0.78uM -0.256 | [6]; compound concentration: 1.56uM -0.271 | [6]; compound concentration: 3.13uM -0.269 | [6]; compound concentration: 6.25uM -0.318 | [6]; compound concentration: 12.5uM -0.0891 | [6]; compound concentration: 25uM -0.169 | [6]; compound concentration: 50uM -0.192 | [6]; compound concentration: 100uM -0.263 | [6]; compound concentration: 200uM -0.376 | [7]; compound concentration: 0.78uM -0.254 | [7]; compound concentration: 1.56uM -0.18 | [7]; compound concentration: 3.13uM -0.341 | [7]; compound concentration: 6.25uM -0.0166 | [7]; compound concentration: 12.5uM -0.101 | [7]; compound concentration: 25uM -0.166 | [7]; compound concentration: 50uM -0.259 | [7]; compound concentration: 100uM -0.0453 | [7]; compound concentration: 200uM -0.238 | [8]; compound concentration: 0.78uM -0.107 | [8]; compound concentration: 1.56uM -0.258 | [8]; compound concentration: 3.13uM -0.171 | [8]; compound concentration: 6.25uM -0.0996 | [8]; compound concentration: 12.5uM -0.17 | [8]; compound concentration: 25uM -0.0497 | [8]; compound concentration: 50uM -0.0246 | [8]; compound concentration: 100uM -0.0113 | [8]; compound concentration: 200uM -0.194 | [9]; compound concentration: 50uM -0.141 | [9]; compound concentration: 200uM -0.349 | [10]; compound concentration: 50uM -0.229 | [10]; compound concentration: 200uM -0.475

ATXN3 (UniProt P54252)
Sequence of UniProt P54252 (P54252 whole entry): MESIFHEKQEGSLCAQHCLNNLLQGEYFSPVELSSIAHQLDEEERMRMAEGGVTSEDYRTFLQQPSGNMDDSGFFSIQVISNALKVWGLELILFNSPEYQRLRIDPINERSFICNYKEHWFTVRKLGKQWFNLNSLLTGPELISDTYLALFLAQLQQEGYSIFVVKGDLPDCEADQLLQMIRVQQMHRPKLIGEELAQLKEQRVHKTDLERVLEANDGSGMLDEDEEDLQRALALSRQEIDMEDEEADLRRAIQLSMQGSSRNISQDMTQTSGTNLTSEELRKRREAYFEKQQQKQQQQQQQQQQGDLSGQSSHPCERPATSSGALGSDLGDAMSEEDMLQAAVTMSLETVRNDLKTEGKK
active: [3]; compound concentration: 200uM -1.37 | [9]; compound concentration: 200uM -1.54
inactive: [1]; compound concentration: 50uM -0.116 | [1]; compound concentration: 200uM -0.483 | [2]; compound concentration: 50uM -0.0445 | [2]; compound concentration: 200uM -0.365 | [3]; compound concentration: 50uM -0.35 | [4]; compound concentration: 50uM 0.199 | [4]; compound concentration: 200uM -0.212 | [5]; compound concentration: 50uM 0.00952 | [5]; compound concentration: 200uM -0.0594 | [6]; compound concentration: 0.78uM -0.108 | [6]; compound concentration: 1.56uM -0.213 | [6]; compound concentration: 3.13uM -0.478 | [6]; compound concentration: 6.25uM -0.165 | [6]; compound concentration: 12.5uM -0.236 | [6]; compound concentration: 25uM -0.301 | [6]; compound concentration: 50uM -0.18 | [6]; compound concentration: 100uM -0.156 | [6]; compound concentration: 200uM -0.285 | [7]; compound concentration: 0.78uM -0.286 | [7]; compound concentration: 1.56uM -0.107 | [7]; compound concentration: 3.13uM -0.24 | [7]; compound concentration: 6.25uM -0.0908 | [7]; compound concentration: 12.5uM -0.0507 | [7]; compound concentration: 25uM -0.218 | [7]; compound concentration: 50uM -0.0106 | [7]; compound concentration: 100uM -0.151 | [7]; compound concentration: 200uM -0.0598 | [8]; compound concentration: 0.78uM -0.183 | [8]; compound concentration: 1.56uM -0.0688 | [8]; compound concentration: 3.13uM -0.152 | [8]; compound concentration: 6.25uM -0.297 | [8]; compound concentration: 12.5uM -0.125 | [8]; compound concentration: 25uM -0.266 | [8]; compound concentration: 50uM -0.171 | [8]; compound concentration: 100uM -0.0739 | [8]; compound concentration: 200uM -0.312 | [9]; compound concentration: 50uM -0.248 | [10]; compound concentration: 50uM 0.126 | [10]; compound concentration: 200uM -0.435

USP15 (UniProt Q9Y4E8)
Sequence of UniProt Q9Y4E8 (Q9Y4E8 whole entry): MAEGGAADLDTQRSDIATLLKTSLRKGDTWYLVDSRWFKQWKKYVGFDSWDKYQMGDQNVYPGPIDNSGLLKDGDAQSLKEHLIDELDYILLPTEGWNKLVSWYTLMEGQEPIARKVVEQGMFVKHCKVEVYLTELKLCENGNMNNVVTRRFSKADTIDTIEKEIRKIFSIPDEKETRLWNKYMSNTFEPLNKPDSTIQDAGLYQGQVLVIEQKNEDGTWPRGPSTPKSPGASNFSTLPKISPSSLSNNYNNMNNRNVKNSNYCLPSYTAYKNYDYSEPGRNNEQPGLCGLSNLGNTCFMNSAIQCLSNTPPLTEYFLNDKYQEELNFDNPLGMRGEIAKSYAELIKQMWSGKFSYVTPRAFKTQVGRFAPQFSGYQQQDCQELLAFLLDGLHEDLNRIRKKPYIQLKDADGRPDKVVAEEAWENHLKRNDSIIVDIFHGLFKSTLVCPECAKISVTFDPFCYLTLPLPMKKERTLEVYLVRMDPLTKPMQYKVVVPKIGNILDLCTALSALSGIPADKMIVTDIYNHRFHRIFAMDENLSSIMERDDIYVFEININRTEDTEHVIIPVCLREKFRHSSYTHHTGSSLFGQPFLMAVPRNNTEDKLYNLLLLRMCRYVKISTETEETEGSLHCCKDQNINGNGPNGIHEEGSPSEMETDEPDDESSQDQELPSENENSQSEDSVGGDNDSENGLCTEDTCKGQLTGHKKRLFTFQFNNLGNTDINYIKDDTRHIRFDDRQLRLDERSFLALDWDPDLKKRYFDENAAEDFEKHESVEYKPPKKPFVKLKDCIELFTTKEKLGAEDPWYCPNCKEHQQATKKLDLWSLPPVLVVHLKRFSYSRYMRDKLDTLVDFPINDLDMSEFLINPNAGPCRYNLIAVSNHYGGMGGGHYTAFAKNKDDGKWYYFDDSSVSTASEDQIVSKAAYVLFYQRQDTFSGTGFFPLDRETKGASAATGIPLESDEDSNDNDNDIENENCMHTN
inactive: [1]; compound concentration: 50uM -0.208 | [1]; compound concentration: 200uM -0.456 | [2]; compound concentration: 50uM -0.352 | [2]; compound concentration: 200uM -0.178 | [3]; compound concentration: 50uM -0.273 | [3]; compound concentration: 200uM -0.899 | [4]; compound concentration: 50uM 0.0231 | [4]; compound concentration: 200uM 0.118 | [5]; compound concentration: 50uM -0.104 | [5]; compound concentration: 200uM -0.0799 | [6]; compound concentration: 0.78uM -0.111 | [6]; compound concentration: 1.56uM 0.00504 | [6]; compound concentration: 3.13uM -0.0668 | [6]; compound concentration: 6.25uM 0.00578 | [6]; compound concentration: 12.5uM 0.00284 | [6]; compound concentration: 25uM -0.194 | [6]; compound concentration: 50uM -0.0476 | [6]; compound concentration: 100uM -0.0886 | [6]; compound concentration: 200uM -0.0894 | [7]; compound concentration: 0.78uM -0.15 | [7]; compound concentration: 1.56uM -0.0871 | [7]; compound concentration: 3.13uM -0.0689 | [7]; compound concentration: 6.25uM -0.0495 | [7]; compound concentration: 12.5uM -0.0456 | [7]; compound concentration: 25uM -0.00914 | [7]; compound concentration: 50uM -0.0377 | [7]; compound concentration: 100uM -0.0901 | [7]; compound concentration: 200uM -0.162 | [8]; compound concentration: 0.78uM -0.089 | [8]; compound concentration: 1.56uM -0.101
